Compound activity deposited in PubChem by Center for Chemical Genomics, University of Michigan.
Dicer inh = blocks human Dicer maturation of pre-miR-21 | Q9UPY3 | cat-ELCCA pre-miR-21 Dicer processing, chemiluminescence; active compounds read high | z-score at 25 µM | 6% of 47,000 active | AID 1347074; in the data active means z-score above about 3, passing the limit was not always enough;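 further: plate controls were vehicle for no effect and no enzyme for full effect; higher signal means more uncleaved substrate so more Dicer inhibition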
* = called active by the depositor. Shown is part of a subset that was picked to be rich in hits.

SMILES | Dicer inh
COc1ccc(CN2CCN(Cc3ccco3)CC2)c(OC)c1 | 3.6*
COC(=O)c1cc(/C=C(\C#N)S(=O)(=O)c2ccccc2)cn1C | -1
O=C(c1cccc(F)c1)N1CCN(C(=O)c2cc3n(n2)C(C(F)(F)F)CC(c2ccco2)N3)CC1 (configuration not stated) | 1.1
Cc1ccc(C)c(OCCCCc2c(C)n[nH]c2C)c1 | -2.2
c1ccc(-c2csc3ncnc(N4CCN(Cc5ccc6c(c5)OCO6)CC4)c23)cc1 | 4.7*
CC(NC(=O)C(C)(C)C)C1CC2CCC1C2 (configuration not stated) | 0.75
CCOC(=O)C1(C)C=C(Nc2ccc(OCC)cc2)C(=O)N1c1ccc(OCC)cc1 (configuration not stated) | 3.2*
Clc1ccc(C(=Nc2ccccc2)c2ccccc2)cc1 | 0.31
CCOC(=O)N1CCc2c(sc3c2C(=O)NC(c2cccc(Cl)c2)N3)C1 (configuration not stated) | -1.3
CCOC(=O)c1sc(NC(=O)c2ccco2)nc1C | -1.4
Cc1ccc(-c2nc(NC(=O)Nc3ccc(F)cc3)sc2C)cc1Cl | -0.79
CCOc1ccc2[nH]c(C3C(=O)c4ccccc4C3=O)cc(=O)c2c1 | -0.57
Cn1c(=O)c2c(nc(N/N=C/c3ccccc3)n2Cc2ccccc2)n(C)c1=O | 1.2
O=C(c1cc2n(n1)C(C(F)(F)F)CC(c1ccccc1)N2)N1CCOCC1 (configuration not stated) | 3.6*
CCn1c2ccccc2c2nnc(SCC(=O)Nc3nnc(C)s3)nc21 | 1.8
Cn1c(SCc2cc(=O)oc3cc(O)ccc23)nnc1C(F)(F)F | -0.86
Clc1ccc(Nc2nnns2)cc1 | 1.6
Nc1nc(Cc2cc3ccccc3[nH]2)nc(NC2CCCCC2)n1 | 4*
CCOc1ccccc1C1C(C(=O)OC)=C(C)NC2=C1C(=O)c1ccccc12 (configuration not stated) | 0.84
Cc1c(C)c(C)c(S(=O)(=O)Nc2ccccc2N)c(C)c1C | 13*
CCCCCOC(=O)C1=C(C)NC2=C(C(=O)CCC2)C1c1ccccc1OCCC (configuration not stated) | 0.33
O=C(Nc1ccc(N2CCOCC2)nc1)C1CC(=O)N(Cc2ccco2)C1 (configuration not stated) | 1.7
Cc1ccc(C2CC(C(F)(F)F)n3ncc(C(=O)Nc4ccc5c(c4)OCO5)c3N2)cc1 (configuration not stated) | 0
O=C(CSc1nc(-c2cccs2)cc(C(F)(F)F)n1)NCc1ccco1 | 0.51
O=C1C=C(NC2Cc3ccccc3C2)CC(c2cccc(Cl)c2)C1 (configuration not stated) | -0.95
SMILES | Dicer inh
O=C1CCCC(OC(=O)c2cccc(C(F)(F)F)c2)=C1Cl | 0.44
COc1ccc(C(=O)C[n+]2cc(-c3ccccc3)n3c2CCC3)cc1 | -1.2
COCCN1C(=O)c2oc3cc(C)c(C)cc3c(=O)c2C1c1ccc(SC)cc1 (configuration not stated) | -0.06
O=C(Nc1ccccc1Oc1ccc(Cl)cc1Cl)c1cc(Cl)sc1Cl | -0.24
CCN(CC)OC(=O)c1ccc(Oc2ccc(Cl)cc2)c([N+](=O)[O-])c1 | 1.1
Cc1ccc2cc3c(=O)n(C)c4c(c(=O)n(C)c(=O)n4C)c3nc2c1 | -1.1
CCCCCc1ccc(NC(=O)NNc2cc(C(F)(F)F)cc(C(F)(F)F)c2)cc1 | -0.39
FC(F)(F)c1cnc(NCCNc2cnc3ccccc3n2)c(Cl)c1 | -1.2
Brc1ccccc1CN1CCN(Cc2ccco2)CC1 | 3
CCOc1cccc(C2C3=C(Nc4c2c(=O)n(C)c(=O)n4C)c2ccccc2C3=O)c1 (configuration not stated) | -2
CN(C)C(=S)Oc1ccc2c(C(F)(F)F)cc(=O)oc2c1 | 0.63
NC(=S)Nc1ccc(C(F)(F)F)cc1 | -0.82
Cc1cc(=O)n2c(n1)NC(Nc1ccccc1)=NC2c1ccccc1 (configuration not stated) | -0.55
Cc1cc(=O)[nH]c2cc(-c3ccccc3)nn12 | 2.1
Cc1cc(C)c2oc(-c3ccc(C)c(NC(=O)c4ccc([N+](=O)[O-])o4)c3)nc2c1 | 2
Cc1ccc(S(=O)(=O)N2CCC(CC3CCN(S(=O)(=O)c4ccc(C)cc4)CC3)CC2)cc1 | 1.5
O=C1CC(c2ccccc2)CC2=C1C(c1ccsc1)Nc1ccccc1N2 (configuration not stated) | 2.4
COc1cccc2c1OC(CC(C)C)N1N=C(c3ccccc3O)CC21 (configuration not stated) | 8.3*
Fc1ccc(Cc2cn3cc(-c4ccc(F)cc4)nc3s2)cc1 | 3.9*
CN(C)c1ccc(-c2nnc(SCc3ccccc3)o2)cc1 | 1.5
CC(C)c1ccc(NC(=O)CSc2n[nH]c(=O)n2-c2ccccc2)cc1 | -0.34
COC(=O)c1cc(OC)c(OC)cc1NS(=O)(=O)c1c(Cl)cc(Cl)cc1Cl | 0.32
